Test [1] in a line: Quantitative High-Throughput drug screen in 47 multiple myeloma cell lines against the NCATS MIPE library collection: MM1R_ATCC cell viability assay (AID 1918981). Further: nearly all actives have a fitted effect of over 35% in size. In outline: (§1)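 Readout: median RLU from CellTiter-Glo after 5 min at room temperature. Preceding step was 48 h drug treatment of 500 cells/well at 37 °C, 5% CO2, with DMSO-only and media-only control wells.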
Test [2] can be described thus: Quantitative High-Throughput drug screen in 47 multiple myeloma cell lines against the NCATS MIPE library collection: LP1_DSMZ cell viability assay (AID 1918982). Further: nearly all actives have a fitted effect of over 35% in size. Summed up: as §1
Test [3] can be described thus: Quantitative High-Throughput drug screen in 47 multiple myeloma cell lines against the NCATS MIPE library collection: KMS28PE_JCRB cell viability assay (AID 1918983). Further: nearly all actives have a fitted effect of over 35% in size. In outline: as §1
Test [4] is described as follows: Quantitative High-Throughput drug screen in 47 multiple myeloma cell lines against the NCATS MIPE library collection: L363_DSMZ cell viability assay (AID 1918984). Further: nearly all actives have a fitted effect of over 40% in size. Summed up:
as §1

A short description of test [5]: Quantitative High-Throughput drug screen in 47 multiple myeloma cell lines against the NCATS MIPE library collection: KMS34_JCRB cell viability assay (AID 1918985). Further: nearly all actives have a fitted effect of over 40% in size. In outline: as §1
Test [6] can be described thus: Quantitative High-Throughput drug screen in 47 multiple myeloma cell lines against the NCATS MIPE library collection: OPM1_PLB cell viability assay (AID 1918989). Further: nearly all actives have a fitted effect of over 40% in size. Summed up: as §1
The nature of test [7]: Quantitative High-Throughput drug screen in 47 multiple myeloma cell lines against the NCATS MIPE library collection: U266_ATCC cell viability assay (AID 1919864). Further: nearly all actives have a fitted effect of over 35% in size. Summed up:
as §1

Test [8] in a line: Quantitative High-Throughput drug screen in 47 multiple myeloma cell lines against the NCATS MIPE library collection: OCIMY5_PLB cell viability assay (AID 1918988). Further: nearly all actives have a fitted effect of over 65% in size. Summed up: as §1
A short description of test [9]: Quantitative High-Throughput drug screen in 47 multiple myeloma cell lines against the NCATS MIPE library collection: OCIMY7_PLB cell viability assay (AID 1918987). Further: nearly all actives have a fitted effect of over 65% in size. In outline: as §1

The structures appear in SMILES notation. Inconclusive results are not listed. A number with no mark means an inactive call. The source made the active and inactive calls. The call rests on the fitted dose curve; in most records, active means well fitted cell-killing curve with a large enough effect; inconclusive means small, poorly fitted or top-dose-only effect, or effect the other way; inactive means no such curve, though single readings can be large or run the other way.
Potency means the concentration at half of the fitted maximal effect.

In the case of `N=c1c2c(-c3ccccc3)c(-c3ccccc3)n(Cc3ccccc3)c2ncn1C1CCC(O)CC1` (stereo not given), the Potency in [1] is 18.7 µM (active); in test [2], 23.5 µM (active); in test [3] it was 11.8 µM (active); in test [4], 5.26 µM (active); in test [5] it was 13.2 µM (active); in test [6], 3.32 µM (active). Moreover, in test [7], the Potency was 4.69 µM (active).
Take `Cc1ccccc1-n1c(Cn2ncc3c(N)ncnc32)nc2cccc(C)c2c1=O`: the Potency in test [1] was 16.6 µM (active); in test [3], 9.35 µM (active); in [4], 0.0743 µM (active); in test [6] it was 0.148 µM (active). In addition, the Potency entry in test [7] is “inactive”.
With `CC(C)N(CCNC(=O)CN1CCCC1=O)C(C)C`, the Potency result in test [1], in test [2], in test [3], in test [4], in [5] and in [6] was “inactive” in each case. Further, in test [7], the Potency result is “inactive”.
For the molecule `O=C(Nc1ccncc1)C(=O)c1cn(Cc2ccc(Cl)cc2)c2ccccc12`, the Potency in test [1] was 0.187 µM (active); in test [2], 0.0935 µM (active); in test [4], 0.0132 µM (active); in test [5], 0.0469 µM (active); in [8], 0.0372 µM (active); in test [6], 0.0526 µM (active). For the same molecule, the Potency result in test [7] was “inactive”.
With `C#CC1(O)CCC2C3CCC4=CC(=O)CCC4(C)C3CCC21C` (stereo not given), the Potency entry in [1], in test [2], in [5], in test [6] and in [7] was “inactive” in each case. In [3], the Potency was 20.9 µM (active).
As to `COc1cc2cc(c1Cl)N(C)C(=O)C[C@H](OC(=O)C(C)C)[C@]1(C)O[C@H]1[C@H](C)[C@@H]1C[C@@](O)(NC(=O)O1)[C@H](OC)C=CC=C(C)C2`, the Potency result in [1], in [2], in [3], in test [4], in test [5] and in test [9] was “inactive” in each case. Besides, the Potency entry in [8], in test [6] and in [7] was “inactive” throughout.
On to `CC(C)(C)c1cc(C=C(C#N)C#N)cc(Br)c1O`, for which the Potency was 23.5 µM (active) in test [1]; 23.5 µM (active) in test [2]; 23.5 µM (active) in test [3]; 9.35 µM (active) in test [6]; 26.4 µM (active) in [7].
Regarding `Cc1ccccc1-n1c(Cn2cnc3c(N)ncnc32)nc2cccc(C)c2c1=O`, the Potency is 0.187 µM (active) in test [1]; 0.296 µM (active) in test [3]; 0.148 µM (active) in test [5]; 1.32 µM (active) in test [9]; 1.66 µM (active) in test [8]; 0.332 µM (active) in test [6].
Take `C[C@H]1CCCC=CC2C[C@H](O)C[C@@H]2[C@H](O)C=CC(=O)O1` (stereo not given in full): the Potency result in [1], in test [2], in [4], in test [5], in test [9] and in test [8] was “inactive” in each case. Further, the Potency result in test [6] and in [7] was “inactive” each time.
With `O=S(=O)(F)Cc1ccccc1`, the Potency entry in [1], in test [2], in test [3], in test [5] and in [8] was “inactive” throughout. Besides, the Potency in test [6] is 13.2 µM (active).
On to `C[C@@H]1CC[C@@]2(OC1)O[C@H]1C[C@H]3[C@@H]4CC=C5C[C@@H](O[C@@H]6O[C@H](CO)[C@@H](O[C@@H]7O[C@@H](C)[C@H](O)[C@@H](O)[C@@H]7O)[C@H](O)[C@@H]6O[C@@H]6O[C@@H](C)[C@H](O)[C@@H](O)[C@@H]6O)CC[C@]5(C)[C@@H]4CC[C@]3(C)[C@@H]1[C@H]2C`, for which the Potency in test [1] was 2.09 µM (active); in test [2] it was 2.96 µM (active); in test [3], 2.96 µM (active); in [4], 1.87 µM (active); in [5], 1.87 µM (active); in test [6] it was 2.96 µM (active).
For the molecule `CC=C(C)C(=O)O[C@H]1C(C)=C2[C@@H]3OC(=O)[C@@](C)(O)[C@@]3(O)[C@@H](OC(=O)CCC)C[C@](C)(OC(C)=O)[C@@H]2[C@@H]1OC(=O)CCCCCCC`, the Potency in test [1] was 0.0166 µM (active); in [2], 0.0296 µM (active); in [3], 0.132 µM (active); in test [5] it was 0.0166 µM (active); in [6], 0.264 µM (active); in [7], 0.935 µM (active).
With `C[C@@H]1O[C@@H](O[C@@H]2C=C3CC[C@@H]4[C@@H](CC[C@]5(C)[C@H](c6ccc(=O)oc6)CC[C@@]45O)[C@@]3(C)CC2)[C@H](O)[C@H](O)[C@H]1O`, the Potency in test [1] is 0.0264 µM (active); in test [2], 0.0066 µM (active); in [3] it was 0.0166 µM (active); in [4], 0.0083 µM (active); in test [5], 0.0332 µM (active); in test [8], 0.0132 µM (active). For the same molecule, the Potency in [6] was 0.0296 µM (active); in test [7] it was 0.0093 µM (active).
With `CC=C(C)C(=O)N[C@@H](c1ccccc1)[C@@H](O)C(=O)O[C@H]1C[C@@]2(O)[C@@H](OC(=O)c3ccccc3)[C@@H]3[C@]4(OC(C)=O)CO[C@@H]4C[C@H](O)[C@@]3(C)C(=O)[C@H](OC(C)=O)C(=C1C)C2(C)C`, the Potency result in test [1], in test [2], in test [3], in [5] and in test [8] was “inactive” each time.
Turning to `C[C@@H]1[C@H](O)[C@@H](C)C=CC=CCCC=CC=CC=CC=C[C@H](O[C@H]2O[C@@H](C)[C@H](O)[C@@H](N)[C@@H]2O)CC2O[C@](O)(C[C@@H](O)[C@H](O)CC[C@@H](O)C[C@@H](O)C[C@@H](O)CC(=O)O[C@H]1C)C[C@H](O)[C@H]2C(=O)O`, the Potency result in test [1], in [2], in [3], in [5] and in test [7] was “inactive” throughout.
Turning to `COc1cccc2c1[C@]13CCN(CC4CC4)[C@H](C2)[C@]1(OC)CCC(=O)C3`, the Potency result in [1], in test [2], in test [3], in test [9], in [8] and in test [6] was “inactive” in each case. Besides, the Potency entry in test [7] was “inactive”.
For `O=C(N[C@H]1CN2CCC1CC2)c1ccc(Cl)cc1`, the Potency entry in test [1], in test [2], in test [3], in test [5] and in test [6] was “inactive” in each case. In addition, in test [7], the Potency is 4.18 µM (active).
Take `CCC(=O)OC1CCC2C3CCC4=CC(=O)CC[C@@]4(C)C3CC[C@]12C` (stereo not given in full): the Potency result in test [1], in test [2], in [3], in test [4], in [5] and in [6] was “inactive” each time.
